Screening data: PubChem, National Center for Advancing Translational Sciences (NCATS)
JMJD2A Tudor inh – blocks the human JMJD2A Tudor domain; O75164; Potency, µM (series often up to 114 µM), most hits filed as inhibitors; AlphaScreen JMJD2A-Tudor / H3K4me3 peptide binding; AID 504339; actives 4.4% (n = 390,000); further: nearly all actives have a fitted effect of over 50% in size
L3MBTL1 inh – L3MBTL1 (human) inhibition; Q9Y468; AlphaScreen L3MBTL1–H3K9me1 peptide binding; Potency, µM (top dose mostly 57.1 µM), hits mostly inhibitors; actives 0.66% (n = 230,000); AID 485360; further: nearly all actives have a fitted effect of over 60% in size
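L3MBTL1 (50 nM) pre-complexed 30 min with biotinylated H3(1-15)K9me1 peptide (75 nM), then compounds added for 30 min at room temperature; AlphaScreen streptavidin donor/nickel chelate acceptor beads (10 ug/mL final) read after 30 min dark incubation.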
G9a block – blocks human histone lysine methyltransferase G9a | Q96KQ7 | G9a H3K9 monomethylation, AlphaScreen, 2 h | AID 504332 | actives 8.8% (n = 350,000) | Potency, µM (top dose mostly 102 µM), most hits filed as inhibitors; further: nearly all actives have a fitted effect of over 75% in size
Target sequence (Q96KQ7 913-1193 limits assumed): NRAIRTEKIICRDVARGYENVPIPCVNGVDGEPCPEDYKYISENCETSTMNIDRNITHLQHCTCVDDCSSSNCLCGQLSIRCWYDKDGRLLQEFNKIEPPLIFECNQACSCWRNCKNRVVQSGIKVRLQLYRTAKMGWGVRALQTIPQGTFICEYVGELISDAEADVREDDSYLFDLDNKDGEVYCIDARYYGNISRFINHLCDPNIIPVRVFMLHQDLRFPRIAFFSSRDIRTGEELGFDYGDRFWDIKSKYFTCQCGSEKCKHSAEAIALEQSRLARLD
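G9a (20 nM) preincubated 15 min RT with compounds, then 500 nM biotinylated H3K9 peptide and 20 uM SAM added; 2 h RT reaction. Monomethyl-H3K9 product detected by AlphaScreen with anti-H3K9me1 antibody, streptavidin donor and anti-rabbit IgG acceptor beads.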
PI5P4K alpha inh – PI5P4K alpha (human) kinase inhibition; P48426; actives 1.2% (n = 330,000); max response, %; PI5P4Kalpha enzyme, ADP-Glo luminescence, 60 min; stronger effect = lower value; active means max response of -50% or lower; inconclusive means between -30% and -50%; inactive means -30% or higher; further: value at the top dose of about 77 µM
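PI5P4Kalpha ADP-Glo assay; 5 microM ATP final; 60 min RT reaction; HEPES pH 7.4/EGTA/CHAPS, 5% DMSO; controls lacking substrate or enzyme; luminescent end-point.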
HP1b binding inh – inhibitors of HP1-beta chromodomain binding to methylated histone tails | AID 540317 | P83916 | AlphaScreen HP1-beta / biotin-H3K9me3 peptide binding | actives 0.56% (n = 390,000) | Potency, µM (top dose mostly 114 µM), usual class: inhibitors; further: nearly all actives have a fitted effect of over 70% in size
Target sequence (P83916 whole entry, looked up): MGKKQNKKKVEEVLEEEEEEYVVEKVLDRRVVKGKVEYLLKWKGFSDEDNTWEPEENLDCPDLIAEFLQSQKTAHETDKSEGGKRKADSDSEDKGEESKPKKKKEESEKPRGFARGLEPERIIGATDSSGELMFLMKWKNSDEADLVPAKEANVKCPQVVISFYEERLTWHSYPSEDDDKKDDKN
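AlphaScreen: HP1-beta (50 nM) preformed 30 min with biotin-H3(1-18)K9me3 peptide (50 nM) in PBS pH 7.4, 0.01% Tween-20. Compound added for 30 min at RT, then streptavidin donor/nickel chelate acceptor beads (10 ug/mL) for 30 min.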
BAZ2B block – blocks human BAZ2B | Potency, µM (top dose mostly 114 µM), most hits filed as inhibitors | Q9UIF8 | actives 4.4% (n = 360,000) | AlphaScreen BAZ2B-H3K14Ac peptide displacement; further: nearly all actives have a fitted effect of over 60% in size
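AlphaScreen displacement: compounds (up to 110uM) incubated 30 min at room temperature with a preformed 50 nM BAZ2B/50 nM biotinylated H3K14Ac peptide complex in PBS pH 7.4 with Tween-20. Donor and acceptor beads at 10 ug/mL final added, 20 min light-protected before reading.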
Numbers stand for hits; - = inactive; ? = inconclusive; . = no result given; [ ] = remark or other dose. Only some compounds are listed: those with a hit (about 11% of all), similar ones and a draw of the others. Unless noted, the call rests on the fitted dose curve; in most records, active means well fitted inhibition curve with a large enough effect; inconclusive means small, poorly fitted or top-dose-only effect; inactive means no such curve, though single readings can be large or run the other way.

SMILES	JMJD2A Tudor inh	L3MBTL1 inh	G9a block	PI5P4K alpha inh	HP1b binding inh	BAZ2B block
Cc1ccc(CNC(=O)c2ccc3c(c2)CCN3S(=O)(=O)c2ccccc2)cc1	-	.	5.6µM	.	-	-
COC(=O)C1(Cc2ccc(O)cc2)OC(=O)C(O)=C1c1ccc(O)cc1 (stereo not given)	56µM	.	?	?	-	79µM
O=C1NC(=O)C(c2ccccc2[N+](=O)[O-])=C1Nc1ccc(O)c(Cl)c1	?	.	1.5µM	?	-	50.1µM
COC(=O)c1cccnc1SCc1ccccc1	-	-	-	.	-	-
COc1ccc(-c2ccccc2)cc1NCc1ccccc1C	?	-	?	-	-	50µM
CC(=O)Nc1ccc(C2Sc3ccccc3NC3=C2C(=O)c2ccccc23)cc1 (stereo not given)	12.6µM	.	17.8µM	.	?	.
Cc1cc2cc(CNC(=O)CCC(=O)O)ccc2n1C	-	-	18µM	-	-	?
Cc1oc(-c2ccc(Cl)cc2)nc1Cn1c(=O)cc(C)c2c(C)nn(-c3ccccc3)c21	-	.	-	.	-	-
Cc1[nH]n(-c2ccccc2)c(=O)c1/C=N/NC(=O)C(C)C	79µM	-	-	-	-	32µM
O=C(OCC(=O)c1c[nH]c2ccccc12)c1ccc([N+](=O)[O-])s1	?	-[11.4 µM]	44.7µM	-	?	?
CCOc1ccc(OCC)c(S(=O)(=O)N2CCC(C)CC2)c1	-	.	-	.	-	-
COc1cc(O)c(C(CCN2CCCC2)c2ccc3c(c2)OCO3)c(OC)c1 (stereo not given)	?	.	-[12.7 µM]	-	-	?
CC1Cn2c(nnc2-c2ccccc2O)S1 (stereo not given)	?	-	8.9µM	-	-	?
O=C(NCCc1ccc(Cl)cc1)c1cccn1-c1nnc(N2CCCC2)s1	-	.	-	.	-	-
COc1ccc(CC(=O)NC2CC(=O)N(c3ccc(C)c(C)c3)C2)cc1OC (stereo not given)	-	.	-	.	-	-
Cc1ccc(C)c2[nH]c(=O)c(C(c3nnnn3Cc3ccccc3)N3CCc4ccccc4C3)cc12 (stereo not given)	-	.	3.2µM	.	-	-
Oc1cnc2ccccc2c1CN1CCOCC1	-	-	?	-	-	-
COc1cc(CSc2ncn[nH]2)c(OC)cc1CSc1ncn[nH]1	-	-	-	.	-	-
CC(=O)O[C@@H]1[C@@H](O)CN[C@@H]1Cc1ccccc1	-	.	.	.	-	.
O=C(COc1ccccc1C(=O)N/N=C\c1ccc(O)c(O)c1)N/N=C/c1ccc(O)c(O)c1	2.2µM	1.6µM	?	-73	7.9µM	1.6µM
CCn1c(SCC(=O)Nc2ccccc2C(=O)OC)nnc1-c1ccoc1C	-	-	-	-	-	-
CNC(=S)NCc1ccc2[nH]c3c(c2c1)CCCC3	-	-	40µM	-	-	45µM
COCCNC(=O)c1ccc(CS(=O)(=O)c2ccccc2OC)o1	-	.	?	-	-	-
COc1ccc(/C=C/C2=CC(C)(C)NC(=S)N2)cc1OC	-	.	45µM	-	-	.
Cc1nnc(NC(=O)CCS(=O)(=O)Cc2ccccc2)s1	-	.	?	-	-	-
SMILES	JMJD2A Tudor inh	L3MBTL1 inh	G9a block	PI5P4K alpha inh	HP1b binding inh	BAZ2B block
CN(C)S(=O)(=O)c1ccc2c(c1)c(=O)c(C(=O)NCCCN1CCCCCC1)cn2C	-	-	45µM	-	-	-
COCCn1nnnc1C(c1cccc(C(F)(F)F)c1)N1CCN(Cc2ccccc2)CC1 (stereo not given)	-	.	50µM	-	-	?
c1ccc(CN2CCc3[nH]c4ccccc4c3C2)cc1	?	.	.	-	-	.
CCn1cc2nc(SCC(=O)Nc3ccccc3F)n(Cc3ccc(C)cc3)c(=O)c2n1	-	.	?	.	-	-
CCc1cccc(NC(=O)Cn2c(=O)n(CCC(=O)NCc3ccccc3Cl)c(=O)c3sccc32)c1	-	.	-	.	-	-
COc1ccc(CNC(=O)c2cc3c(=O)[nH]c4ccccc4c3n2C)c(OC)c1	-	.	-	.	-	.
O=C(O)/C=C\c1ccc(O)c(O)c1	.	.	2.51µM	.	.	.
CCCOc1ccc(CNC(=O)CCCN2C(=O)CSc3c2c(C)nn3-c2ccccc2)cc1	?	.	-	.	?	-
Cc1ccc(NN2C(=O)C=C(c3ccccc3)C2=O)cc1	-	-	10µM	-	-	-
COc1ccccc1/C=C/c1nc(C#N)c(NC2CCCCC2)o1	-	.	-	.	-	-
COC(=O)c1c(NC(=O)c2cc(=O)c3ccc(C)c(C)c3o2)sc2c1CCCC2	-	.	-	.	-	-
COc1ccc(C(c2nnnn2Cc2ccc(F)cc2)N2CCN(c3ccccc3)CC2)cc1 (stereo not given)	-	-	-	-	-	-
Cc1ccc(N2CCN(C(=O)Nc3cccc([N+](=O)[O-])c3)CC2C)cc1 (stereo not given)	?	-[11.4 µM]	?	-	?	56µM
NC(Cc1c[nH]c2ccc(OCc3ccccc3)cc12)C(=O)O (stereo not given)	?	.	44.7µM	-	-	?
COc1ccc(OCC2c3cc(OC)c(OC)cc3CCN2C(=O)c2c(F)cccc2F)cc1 (stereo not given)	?	.	?	.	-	-
CNc1oc(Cc2ccccc2)nc1S(=O)(=O)c1ccccc1	3.2µM	.	?	-85	?	-
CNS(=O)(=O)c1cn(CC(=O)Nc2cccc(OC)c2)cc1S(=O)(=O)NC	-	.	-	.	-	-
COc1ccccc1Nc1c2c(nc3ccc(N)cc13)CCCC2	40µM	.	40µM	-	-	35µM
COC(=O)c1cccc(NC(=O)N(C)CCc2c(C)nn(C)c2C)c1	-	.	-	.	-	-
CCOC(=O)c1c(NC(=S)Nc2ccccc2)sc2c1CC(C)(C)SC2	-	-	40µM	-	-	?
COc1cccc(OC)c1C(=O)NC(=S)Nc1ccc2c(c1)OCCO2	?	-	56µM	-	-	-
Cc1[nH]n(C(N)=S)c(=O)c1N=Nc1ccc(S(=O)(=O)N2CCCCCC2)cc1	?	.	-	?	?	?
O=C(c1ccc(Br)cc1)N1CCN(CCc2ccncc2)CC1	-	.	-	.	-	-
COC(=O)C1=C2SC(C)C(=O)N2C(N)=C(C#N)C1c1ccc(OC)c(OC)c1 (stereo not given)	-	-	?	-58	-	-
COc1ccc(-c2nnc(C3CCN(S(=O)(=O)c4ccc(C)c(C)c4)CC3)o2)cc1	-	.	-	.	-	-
Clc1cccc(C2Nc3cccc4cccc(c34)N2)c1Cl	50µM	-[2.29 µM]	-[0.501 µM]	-	?	40µM
CS(=O)(=O)N1CCC[C@@]2(CCN(C(=O)Nc3ccccc3)C2)C1	.	.	-[12.7 µM]	.	.	.
O=C(CCc1ccccc1)NNC(=O)c1ccccc1C(=O)O	-	-	10µM	-	-	-
CCc1nnc2n1N=C(c1ccc(Cl)cc1)CS2	-	.	-	-	-	-
Cc1cc(C(=O)O)ccc1N=Cc1c(O)ccc2ccccc12	?	-	2.5µM	-	-	-
